A549 tox – Nrf2 qHTS screen for inhibitors: counterscreen for cytotoxicity. A549 ARE-Fluc cells, CellTiter-Fluor viability, 18-24 h. Potency, µM (series often up to 46 µM), hits mostly inhibitors. hit rate 0.16% among 390,000
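A549 ARE_Fluc cells in 5% FBS OPTI-MEM were exposed to compounds in concentration-response for 18-24 h at 37 deg C. Viability was read by CellTiter-Fluor fluorescence (Ex 405/Em 525) after 30 min, before the luciferase read.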
GRP78 ERSR act – qHTS for Inducers of the Endoplasmic Reticulum Stress Response (ERSR) in Human Glioma: qHTS. hit rate 0.02% among 420,000. U87-MG GRP78 promoter luciferase reporter, 16 h. Potency, µM, hits mostly activators; also: series mostly up to about 76 µM; nearly all actives have a fitted effect of over 35% in size
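Stably transfected U87-MG human glioma cells carrying a GRP78-based luminescent sensor were seeded at 1000 cells/well, pin-dosed with compounds and incubated 16 h. Luciferase reagent was then added, and end-point luminescence was read after 10 min at room temperature.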
miR-21 reporter – qHTS Assay for Modulators of miRNAs and/orActivators of miR-21; HeLa miR-21 FLuc reporter, luciferase, 48 h; Potency, µM (titrated, usually from 38.3 µM), most hits filed as activators; 340,000 tested, under 10 active;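 also: miR-21 action dims this reporter so a rising signal means less miR-21 action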
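Using DMEM plus 10% FBS, HeLa miR-21-FLuc cells are incubated with test compounds (final up to about 40uM) for 48 hours; firefly luciferase signal is then imaged following reagent-mediated lysis.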
Nrf2 activator – qHTS of Nrf2 Activators; AREc32 ARE-luciferase reporter (MCF7-derived line), luminescence, 24 h; Potency, µM (highest dose often 46.1 µM), usual class: activators; hit rate 0.31% among 410,000; also: nearly all actives have a fitted effect of over 65% in size
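ARE-driven firefly luciferase activity in AREc32 cells measured after a 24 hr compound exposure at 37 deg C, using Steady-Glo reagent and a 30 min room-temperature hold.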
PTAP TSG101 blk – qHTS Assay for Iinhibitors of HIV-1 Budding by Blocking the Interaction of PTAP/TSG101; Tumor susceptibility gene 101 protein (Homo sapiens), Q99816; Fluorescence polarization, FITC-PTAP peptide / Tsg101 binding; Potency, µM (highest dose often 115 µM), actives largely listed as inhibitors; 340,000 tested, under 10 active; active = well fitted inhibition curve with a large enough effect in the main read-out, with a control signal flat, not every such curve was filed as active; inconclusive = small, poorly fitted or top-dose-only effect, or effect the other way, or a change in a side signal; inactive = no such curve, though single readings can be large or run the other way
Target sequence (Q99816 whole entry, looked up): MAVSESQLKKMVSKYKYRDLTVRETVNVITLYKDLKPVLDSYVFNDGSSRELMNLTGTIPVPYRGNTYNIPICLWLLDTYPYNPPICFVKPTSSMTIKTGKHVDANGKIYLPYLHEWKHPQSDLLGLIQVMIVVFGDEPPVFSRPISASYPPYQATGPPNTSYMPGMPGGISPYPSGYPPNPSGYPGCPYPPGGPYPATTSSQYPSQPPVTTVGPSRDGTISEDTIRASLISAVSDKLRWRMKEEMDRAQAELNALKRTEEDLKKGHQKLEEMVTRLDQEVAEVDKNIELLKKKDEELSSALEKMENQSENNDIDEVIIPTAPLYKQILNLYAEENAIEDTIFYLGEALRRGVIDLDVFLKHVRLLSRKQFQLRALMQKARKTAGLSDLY
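Compounds were pin-transferred onto Tsg101 binding domain (10 uM final) in HEPES pH 7.5 buffer, then FITC-PTAP peptide was added at 50 nM final. After 20 min at RT, polarization reported peptide displacement across a qHTS concentration series.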
Nrf2 inh – Nrf2 qHTS screen for inhibitors; A549 ARE-Fluc reporter, luciferase luminescence, 18-24 h; Potency, µM (doses to about 46 µM), usual class: inhibitors; hit rate 2.1% among 360,000; also: nearly all actives have a fitted effect of over 60% in size
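A549 ARE_Fluc cells (5000/well, 5% FBS OPTI-MEM) pre-incubated 2 h, then treated with compounds 18-24 h at 37C/5% CO2 in concentration-response. CellTiter-Fluor viability read first; BugLite luciferase luminescence after 15 min at room temperature gives Nrf2 activity.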
Numbers stand for hits; 0 = inactive; ? = inconclusive; - = not tested or not shown; [ ] = another dose, or the depositor's remark. Only some compounds are listed: those with a hit (about 2.1% of all), similar ones and a draw of the others. Unless noted, calls follow the shape of the dose curve; as a rule, active = well fitted curve in the direction sought with a large enough effect; inconclusive = small, poorly fitted or top-dose-only effect, or another doubt; inactive = no such curve, though single readings can be large; an effect the other way counts as inactive or inconclusive.

SMILES	A549 tox	GRP78 ERSR act	miR-21 reporter	Nrf2 activator	PTAP TSG101 blk	Nrf2 inh
COCCN(C(=O)c1ccco1)c1nc(-c2ccc(OC)cc2)cs1	-	0	-	0	-	-
Cc1cccn2c(=O)c(/C=N/O)c(NCc3ccccc3)nc12	0	0	0	0	0	0
COc1ccccc1CNC(=O)c1ccc2nc3[nH]c4ccccc4c3nc2c1	?	0	0	0	0	14.6µM
Cn1c(-c2ccc3ccccc3n2)[n+](C)c2ccccc21	0	0	0	0	0	?
CN(C)C(=O)CCC(=O)NCC1Cc2cccc(-c3ccccc3C(F)(F)F)c2O1 (configuration not stated)	-	0	-	-	-	-
N#Cc1cc2c(nc1SCC(=O)Nc1sc3c(c1C#N)CCC3)CCCCC2	0	0	0	0	0	-
CC(=O)NC(=S)Nc1cc(C(F)(F)F)ccc1N1CCOCC1	0	0	0	0	0	26µM
Cc1ccc(-c2csc(NC(=O)c3ccc(-c4ccccc4)cc3)n2)o1	0	0	0	0	0	2.91µM
Cc1ccc(C(=O)n2cnnc2N)cc1C	0	0	0	0	0	?
COCCN(Cc1cc2cc3c(cc2nc1Cl)OCO3)C(=O)Nc1ccccc1OC	0	0	0	0	0	0
Cc1ccc(C2=NC(C(F)(F)F)(C(F)(F)F)c3c(n(-c4ccc(F)cc4)c(=O)[nH]c3=O)N2)cc1	0	0	0	0	0	20.6µM
Cc1cc(OC(=O)c2ccccc2Cl)cc(=O)n1C	0	0	0	0	0	8.2µM
Cc1ccc(-n2nnnc2SCC(=O)N2CCc3ccccc3C2)cc1	0	0	0	0	0	0
COc1ccc(Br)cc1/C(C)=N/NC1=NCCN1	0	0	0	0	0	12µM
COc1cc(/C=C2/CCc3ccccc3C2=O)cc(OC)c1OC	0	?	0	?	0	15µM
COc1cc(=O)n2c(c1C(=O)N(C)Cc1ccsc1)CCN(Cc1c(C)nc3sccn13)CC2	-	0	-	-	-	-
Cc1ccc(CNC(=O)c2ccc3nc4[nH]c5ccccc5c4nc3c2)cc1	-	-	0	-	-	-
O=C(CN1C(=O)NC2(CCCCC2)C1=O)Nc1ccc(Cl)c(S(=O)(=O)N2CCOCC2)c1	0	0	-	0	0	23µM
S=C1NC2=C(CCCC2=C2SCCS2)C(c2ccccc2)N1 (configuration not stated)	0	0	0	22.4µM	0	?
COc1cc(OC)c(NC(=O)Nc2ccc3c(c2)N(C)C(=O)c2ccccc2S3)cc1Cl	0	0	0	0	-	21µM
O=C(Cc1cccs1)Nc1ccc(Cl)c(S(=O)(=O)N2CCOCC2)c1	0	0	-	0	0	16µM
CCOC(=O)c1cccc(NC(=O)COc2ccc([N+](=O)[O-])cc2)c1	0	0	0	0	0	26µM
O=S1(=O)N=C(Oc2ccc(C(F)(F)F)cc2)c2ccccc21	0	-	-	-	-	0
COc1ccccc1C=C1CCc2ccccc2C1=O	-	0	-	?	-	-
Cc1sc2ncnc(N3CCC(C(=O)Nc4ccc(Br)cc4Br)CC3)c2c1C	0	0	-	0	0	20.6µM
SMILES	A549 tox	GRP78 ERSR act	miR-21 reporter	Nrf2 activator	PTAP TSG101 blk	Nrf2 inh
Cn1nnnc1SCC1=C(C(=O)O)N2C(=O)[C@@H](NC(=O)[C@H](OC=O)c3ccccc3)[C@H]2SC1	-	0	-	-	-	-
CC(OC(=O)c1ccc2c(c1)OCCO2)C(=O)NC1CCCCC1C (configuration not stated)	0	0	-	0	0	18.4µM
CSc1ccccc1C(=O)NCC1Cc2cc(F)cc(-c3cnccn3)c2O1 (configuration not stated)	-	0	-	-	-	-
Cc1cc(C=O)cc(C)c1[N+](=O)[O-]	-	0	-	-	-	-
COc1ccc(-c2nc3cc(F)ccc3cc2CN(C(=O)c2ccc3c(c2)OCO3)C2CC2)cc1	-	0	-	-	-	-
Cc1ccc(-n2nnnc2SCC(=O)N2CCc3ccccc3C2)c(C)c1	0	0	0	0	-	16µM
CCCCN(CC)CCNC(=O)C1CCN(c2nnc(C)c3c(C)n(-c4ccc(C)cc4)nc23)CC1	23µM	0	0	0	-	?
O=[N+]([O-])c1ccc(-c2ccc(S(=O)(=O)NCCN3CCCC3)cc2)cc1	0	0	0	0	0	16.4µM
CCC(C)N=Cc1c(NCc2ccco2)nc2c(C)cccn2c1=O (configuration not stated)	0	0	0	12.6µM	0	0
COc1ccc(-c2csc(NC(=O)c3ccco3)n2)cc1	0	0	0	0	0	?
Cn1cccc1/C=C1\Cc2ccccc2C1=O	0	0	0	11µM	0	0
CCCCNC(=O)COC(=O)c1ccc(C)c(NC(=O)c2ccco2)c1	0	0	0	0	0	0
Cc1ccc(-c2csc3nnc(SCC(=O)Nc4nsc(-c5ccccc5)n4)n23)cc1	0[1.84 µM]	0	0	0	0	20.6µM
CC(=O)c1c(C)[nH]c(C(=O)COc2ccc(C#N)cc2)c1C	0	0	0	0	0	12µM
COc1ccccc1C(=O)Nc1ccccn1	0	0	0	11µM	0	-
CC(=O)c1c(C)[nH]c(C(=O)COc2cc(C)ccc2C(C)C)c1C	0	0	?	0	0	7.3µM
CCOc1ccc(S(=O)(=O)Nc2cccc(OC)c2)c2cccnc12	0	0	0	0	-	15µM
O=C(CCCN1C(=O)/C(=C/c2ccc3c(c2)OCO3)SC1=S)Nc1ccc(C(=O)O)cc1	0	0	0	0	0	10.3µM
Cc1ccc(-c2csc(NC(=S)NC(=O)/C=C/c3ccco3)n2)cc1	?	0	0	0	0	-
CN1c2ccsc2/C(=N/NC(=O)c2c(F)cccc2F)CS1(=O)=O	0	0	0	0	0	0
O=C(C[n+]1ccncc1)c1ccc(Br)cc1	-	0	-	-	-	-
CN1c2ccsc2/C(=N/Nc2ccccc2)CS1(=O)=O	0	0	0	7.08µM	0	?
CCOC(=O)CS(=O)(=O)c1nc(-c2ccc(F)cc2)cc(C(F)(F)F)n1	?	0	?	?	0	16µM

Screens deposited in PubChem BioAssay by National Center for Advancing Translational Sciences (NCATS).
